In PubChem BioAssay (NCI):
About 83,000 compounds went through this panel and 20% of them were active in at least one assay; those are over-represented in the sample as a whole.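 How to read the values: 0–100, growth inhibition (40 = 60% inhibited); 0, no net growth; -100 to 0, cell death (-40 = 40% of starting cells died; -100 = all dead).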 Active and inactive are the calls of the source. How the source made its calls: active means growth percent below 10; inactive means the rest.

Experiments:
Experiment in all cases: NCI-60 one-dose screen, 48 h (100 = growth as untreated, 0 = no growth, -100 = all killed)
Settings in all cases: 10 µM unless noted
DU-145 prostate = test system: DU-145 prostate
K-562 leukemia = test system: K-562 leukemia
MALME-3M melanoma = test system: MALME-3M melanoma
MDA-MB-231 breast = test system: MDA-MB-231 breast
RXF 393 renal = test system: RXF 393 renal
SF-268 CNS = test system: SF-268 CNS
SF-295 CNS = test system: SF-295 CNS
SF-539 CNS = test system: SF-539 CNS
UACC-257 melanoma = test system: UACC-257 melanoma
M14 melanoma = test system: M14 melanoma
HCT-15 colon = test system: HCT-15 colon
HT29 colon = test system: HT29 colon
SNB-75 CNS = test system: SNB-75 CNS
SNB-19 CNS = test system: SNB-19 CNS
PC-3 prostate = test system: PC-3 prostate
SK-MEL-5 melanoma = test system: SK-MEL-5 melanoma
UACC-62 melanoma = test system: UACC-62 melanoma
LOX IMVI melanoma = test system: LOX IMVI melanoma
SK-MEL-28 melanoma = test system: SK-MEL-28 melanoma
U251 CNS = test system: U251 CNS

Measured: growth

Nc1ccc(-c2csc(-n3[nH]c(=O)ccc3=O)n2)cc1
inactive: DU-145 prostate 107% | K-562 leukemia 103% | MALME-3M melanoma 101% | MDA-MB-231 breast 101% | RXF 393 renal 93.8% | SF-268 CNS 102% | SF-295 CNS 102% | SF-539 CNS 105% | UACC-257 melanoma 103% | M14 melanoma 96.2% | HCT-15 colon 89.1% | HT29 colon 94.5% | SNB-75 CNS 99% | SNB-19 CNS 98.6% | PC-3 prostate 96.2% | UACC-62 melanoma 101% | LOX IMVI melanoma 102% | SK-MEL-28 melanoma 108%
active: SK-MEL-5 melanoma -99.6%

CCN1C(=O)N(CC)C2C1N=C(SCc1ccc(Cl)cc1)N2/N=C/C=C/c1ccccc1OC (configuration not stated)
inactive: DU-145 prostate 90.7% | K-562 leukemia 20.9% | MALME-3M melanoma 60.9% | MDA-MB-231 breast 75.2% | RXF 393 renal 49.8% | SF-268 CNS 64.5% | SF-295 CNS 57.5% | SF-539 CNS 68% | UACC-257 melanoma 42% | M14 melanoma 45.5% | HCT-15 colon 31.4% | HT29 colon 58.3% | SNB-75 CNS 50.1% | SNB-19 CNS 79.3% | PC-3 prostate 43.7% | SK-MEL-5 melanoma 44.2% | UACC-62 melanoma 31.2% | LOX IMVI melanoma 44.5% | SK-MEL-28 melanoma 70.9%

Cc1ccc(-c2csc(NC(=O)c3ccccc3CN3C(=O)c4ccccc4C3=O)n2)cc1
inactive: DU-145 prostate 96.5% | K-562 leukemia 100% | MALME-3M melanoma 93.7% | MDA-MB-231 breast 93.2% | RXF 393 renal 89.8% | SF-268 CNS 86.6% | SF-295 CNS 95.6% | SF-539 CNS 98.4% | UACC-257 melanoma 92.4% | M14 melanoma 106% | HCT-15 colon 90.8% | HT29 colon 97.1% | SNB-75 CNS 87.3% | SNB-19 CNS 91.8% | PC-3 prostate 91.9% | SK-MEL-5 melanoma 95.5% | UACC-62 melanoma 76.6% | LOX IMVI melanoma 99.3% | SK-MEL-28 melanoma 99.9%

COC1=C(C)C(=O)N2[C@@H]1[C@H](c1ccccc1)OC21C=CC(=O)C=C1
active: DU-145 prostate 4.7% | K-562 leukemia 6.14% | MALME-3M melanoma -12.3% | RXF 393 renal -69.2% | SF-268 CNS 1.71% | SF-539 CNS -69% | UACC-257 melanoma -12.8% | M14 melanoma -43.8% | HCT-15 colon -27.3% | HT29 colon -12.6% | PC-3 prostate -5.32% | UACC-62 melanoma -55.2% | LOX IMVI melanoma -61.6% | SK-MEL-28 melanoma -14.4%
inactive: MDA-MB-231 breast 11.9% | SF-295 CNS 90.3% | SNB-75 CNS 52.7% | SNB-19 CNS 64.9% | SK-MEL-5 melanoma 33%

C/C(=N\O)c1ccc(NC(=O)CSc2nnc(-c3cc(-c4ccc(S(C)(=O)=O)cc4)nc4ccccc34)n2-c2ccccc2)cc1
inactive: DU-145 prostate 92.6% | K-562 leukemia 73.4% | MALME-3M melanoma 94.4% | MDA-MB-231 breast 76.9% | RXF 393 renal 98.7% | SF-268 CNS 77.4% | SF-295 CNS 99.4% | SF-539 CNS 83.4% | UACC-257 melanoma 99.1% | M14 melanoma 93% | HCT-15 colon 84.7% | HT29 colon 102% | SNB-75 CNS 57% | SNB-19 CNS 87.6% | U251 CNS 93.5% | SK-MEL-5 melanoma 74.8% | UACC-62 melanoma 80.6% | LOX IMVI melanoma 76.7% | SK-MEL-28 melanoma 102%

COc1ccc(-c2n[nH]c(=O)c3nc(NC(=S)Nc4ccc(Oc5ccccc5)cc4)sc23)cc1
inactive: DU-145 prostate 102% | K-562 leukemia 89.3% | MALME-3M melanoma 110% | MDA-MB-231 breast 84% | RXF 393 renal 104% | SF-268 CNS 102% | SF-295 CNS 102% | SF-539 CNS 105% | UACC-257 melanoma 79.7% | M14 melanoma 88.9% | HCT-15 colon 103% | HT29 colon 87.6% | SNB-75 CNS 80.8% | SNB-19 CNS 101% | PC-3 prostate 83.8% | SK-MEL-5 melanoma 99.9% | UACC-62 melanoma 95.2% | LOX IMVI melanoma 104% | SK-MEL-28 melanoma 104%

O=C1/C=C/[C@@H](O)[C@@H]2C[C@@H](O)C[C@H]2/C=C/CCC[C@@H](O)CCO1
inactive: DU-145 prostate 105% | K-562 leukemia 105% | MALME-3M melanoma 60.9% | MDA-MB-231 breast 113% | RXF 393 renal 52.4% | SF-268 CNS 85.6% | SF-295 CNS 89.2% | SF-539 CNS 101% | UACC-257 melanoma 49.3% | M14 melanoma 77.8% | HCT-15 colon 107% | HT29 colon 91.6% | SNB-75 CNS 41.2% | SNB-19 CNS 104% | PC-3 prostate 90.6% | SK-MEL-5 melanoma 22.9% | UACC-62 melanoma 110% | LOX IMVI melanoma 94.7% | SK-MEL-28 melanoma 28.7%

Cc1nn(-c2cc(NC3CCC(O)CC3)c3c(=O)[nH]c(CCC(F)(F)F)cc3c2)c2c1C(=O)CC(C)(C)C2 (configuration not stated)
inactive: DU-145 prostate 27% | K-562 leukemia 18.5% | MALME-3M melanoma 60% | MDA-MB-231 breast 42% | RXF 393 renal 39.1% | SF-268 CNS 72% | SF-295 CNS 48.5% | SF-539 CNS 58% | UACC-257 melanoma 62.7% | M14 melanoma 32.3% | HCT-15 colon 31.1% | HT29 colon 13.9% | SNB-75 CNS 56.8% | SNB-19 CNS 63.1% | U251 CNS 56.5% | SK-MEL-5 melanoma 51.7% | UACC-62 melanoma 45% | LOX IMVI melanoma 30.2% | SK-MEL-28 melanoma 53.8%
